In PubChem BioAssay AID1159580 (chemical genetic matrix, 2015):
About 2,000 (36%) of roughly 5,500 compounds were called active. About 18% were inconclusive and are not listed. Cut-off read from the data, not from the text of the source: active = normalized growth mostly below about 0.91 (no sharp cut-off); inconclusive = no clear call, values can overlap the other calls; inactive = mostly above about 0.92. The list shows a part of the results.

Assay: chemical genetic growth profiling, strain panel (AID 1159580);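 note: tested at 20 µM; growth read once vehicle control cultures reached saturation at 30 °C; 1 = growth at the plate median or of vehicle wells; lower values mean less growth of the strain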
Conditions: growth OD

Measured: normalized growth

Cc1cc(OC(=O)c2c(C)cc(OC(=O)c3c(C)cc(O)cc3O)cc2O)cc(O)c1C(=O)O
inactive: S. cerevisiae deletion strains, locus YAL013W, strain DEP1, active compounds read low 1.02 | S. cerevisiae deletion strains, locus YBR021W, strain FUR4, active compounds read low 0.985 | S. cerevisiae deletion strains, locus YBR229C, strain ROT2, active compounds read low 1.03 | S. cerevisiae deletion strains, locus YCL029C, strain bik1, active compounds read low 0.973 | S. cerevisiae deletion strains, locus YDL035C, strain GPR1, active compounds read low 0.997 | S. cerevisiae deletion strains, locus YDL074C, strain BRE1, active compounds read low 1.01 | S. cerevisiae deletion strains, locus YDL101C, strain DUN1, active compounds read low 1.02 | S. cerevisiae deletion strains, locus YDL134C, strain PPH21, active compounds read low 1.03 | S. cerevisiae deletion strains, locus YDL185W, strain tfp1, active compounds read low 0.99 | S. cerevisiae deletion strains, locus YDL192W, strain arf1, active compounds read low 0.979 | S. cerevisiae deletion strains, locus YDR101C, strain arx1, active compounds read low 0.971 | S. cerevisiae deletion strains, locus YDR150W, strain NUM1, active compounds read low 1.03 | S. cerevisiae deletion strains, locus YDR162C, strain NBP2, active compounds read low 0.998 | S. cerevisiae deletion strains, locus YDR318W, strain mcm21, active compounds read low 0.967 | S. cerevisiae deletion strains, locus YDR388W, active compounds read low 0.992 | S. cerevisiae deletion strains, locus YDR502C, strain sam2, active compounds read low 0.991 | S. cerevisiae deletion strains, locus YER110C, active compounds read low 0.986 | S. cerevisiae deletion strains, locus YER155C, strain BEM2, active compounds read low 1.03 | S. cerevisiae deletion strains, locus YER167W, strain BCK2, active compounds read low 1 | S. cerevisiae deletion strains, locus YGL078C, strain dbp3, active compounds read low 1 | S. cerevisiae deletion strains, locus YGL086W, strain mad1, active compounds read low 0.98 | S. cerevisiae deletion strains, locus YGL248W, strain PDE1, active compounds read low 1.04 | S. cerevisiae deletion strains, locus YGR078C, strain PAC10, active compounds read low 1 | S. cerevisiae deletion strains, locus YGR135W, strain pre9, active compounds read low 0.999 | S. cerevisiae deletion strains, locus YGR229C, strain SMI1, active compounds read low 0.953 | S. cerevisiae deletion strains, locus YGR252W, strain gcn5, active compounds read low 0.872 | S. cerevisiae deletion strains, locus YHR030C, strain SLT2, active compounds read low 1.02 | S. cerevisiae deletion strains, locus YHR079C, strain IRE1 (second series), active compounds read low 0.971 | S. cerevisiae deletion strains, locus YHR094C, strain hxt1, active compounds read low 1.01 | S. cerevisiae deletion strains, locus YHR129C, strain ARP1, active compounds read low 1.02 | S. cerevisiae deletion strains, locus YHR200W, strain rpn10, active compounds read low 0.994 | S. cerevisiae deletion strains, locus YIL066C, strain RNR3, active compounds read low 1.01 | S. cerevisiae deletion strains, locus YIL073C, strain SPO22, active compounds read low 0.956 | S. cerevisiae deletion strains, locus YIL125W, strain kgd1, active compounds read low 1.02 | S. cerevisiae deletion strains, locus YIR030C, strain dcg1, active compounds read low 0.998 | S. cerevisiae deletion strains, locus YJL095W, strain BCK1, active compounds read low 0.986 | S. cerevisiae deletion strains, locus YJL134W, strain LCB3, active compounds read low 1.02 | S. cerevisiae deletion strains, locus YJL168C, strain set2, active compounds read low 0.999 | S. cerevisiae deletion strains, locus YJL187C, strain SWE1 (second series), active compounds read low 1.01 | S. cerevisiae deletion strains, locus YJR043C, strain POL32, active compounds read low 0.981 | S. cerevisiae deletion strains, locus YJR075W, strain HOC1, active compounds read low 0.979 | S. cerevisiae deletion strains, locus YKL068W, active compounds read low 1 | S. cerevisiae deletion strains, locus YKL085W, strain MDH1 (second series), active compounds read low 0.975 | S. cerevisiae deletion strains, locus YKL085W, strain MDH1, active compounds read low 0.975 | S. cerevisiae deletion strains, locus YKL190W, strain CNB1, active compounds read low 1.02 | S. cerevisiae deletion strains, locus YKR001C, strain vps1, active compounds read low 0.967 | S. cerevisiae deletion strains, locus YLR039C, strain RIC1, active compounds read low 0.997 | S. cerevisiae deletion strains, locus YLR058C, strain SHM2, active compounds read low 1.02 | S. cerevisiae deletion strains, locus YLR102C, strain apc9, active compounds read low 1.01 | S. cerevisiae deletion strains, locus YLR262C, strain YPT6, active compounds read low 1 | S. cerevisiae deletion strains, locus YLR268W, strain sec22, active compounds read low 0.982 | S. cerevisiae deletion strains, locus YLR330W, strain CHS5, active compounds read low 1.01 | S. cerevisiae deletion strains, locus YLR342W, strain FKS1 (second series), active compounds read low 0.937 | S. cerevisiae deletion strains, locus YLR371W, strain rom2, active compounds read low 0.999 | S. cerevisiae deletion strains, locus YLR418C, strain cdc73, active compounds read low 0.959 | S. cerevisiae deletion strains, locus YML016C, strain PPZ1, active compounds read low 1.03 | S. cerevisiae deletion strains, locus YML032C, strain rad52, active compounds read low 0.965 | S. cerevisiae deletion strains, locus YML124C, strain tub3, active compounds read low 1.01 | S. cerevisiae deletion strains, locus YMR078C, strain ctf18, active compounds read low 1 | S. cerevisiae deletion strains, locus YMR223W, strain ubp8, active compounds read low 0.967 | S. cerevisiae deletion strains, locus YMR263W, strain SAP30, active compounds read low 1.02 | S. cerevisiae deletion strains, locus YMR307W, strain GAS1, active compounds read low 0.862 | S. cerevisiae deletion strains, locus YNL067W, strain RPL9B, active compounds read low 1.01 | S. cerevisiae deletion strains, locus YNL128W, strain TEP1, active compounds read low 1.04 | S. cerevisiae deletion strains, locus YNL153C, strain GIM3, active compounds read low 1.02 | S. cerevisiae deletion strains, locus YNL233W, strain BNI4, active compounds read low 0.995 | S. cerevisiae deletion strains, locus YNL250W, strain rad50, active compounds read low 0.997 | S. cerevisiae deletion strains, locus YNL271C, strain bni1, active compounds read low 0.985 | S. cerevisiae deletion strains, locus YNL298W, strain CLA4, active compounds read low 0.981 | S. cerevisiae deletion strains, locus YNL307C, strain MCK1, active compounds read low 0.966 | S. cerevisiae deletion strains, locus YNL322C, strain KRE1, active compounds read low 1.03 | S. cerevisiae deletion strains, locus YNR052C, strain pop2, active compounds read low 0.972 | S. cerevisiae deletion strains, locus YOL006C, strain TOP1, active compounds read low 0.993 | S. cerevisiae deletion strains, locus YOL012C, strain htz1 0.878 | S. cerevisiae deletion strains, locus YOL147C, strain pex11, active compounds read low 0.999 | S. cerevisiae deletion strains, locus YOR061W, strain CKA2, active compounds read low 1.02 | S. cerevisiae deletion strains, locus YOR069W, strain VPS5, active compounds read low 1.01 | S. cerevisiae deletion strains, locus YOR136W, strain idh2, active compounds read low 0.982 | S. cerevisiae deletion strains, locus YOR144C, strain elg1, active compounds read low 1.01 | S. cerevisiae deletion strains, locus YOR184W, strain ser1, active compounds read low 0.95 | S. cerevisiae deletion strains, locus YOR316C, strain cot1, active compounds read low 0.996 | S. cerevisiae deletion strains, locus YPL055C, strain LGE1, active compounds read low 1.03 | S. cerevisiae deletion strains, locus YPL241C, strain CIN2, active compounds read low 1.02 | S. cerevisiae deletion strains, locus YPR119W, strain clb2, active compounds read low 1 | S. cerevisiae deletion strains, locus YPR141C, strain kar3, active compounds read low 1.01 | S. cerevisiae deletion strains, locus YPR163C, strain tif3, active compounds read low 1 | S. cerevisiae deletion strains, locus YPR167C, strain met16, active compounds read low 1.01 | S. cerevisiae deletion strains, strain wtn01, active compounds read low 0.994 | S. cerevisiae strains, strain wild type, active compounds read low 1
active: S. cerevisiae deletion strains, locus YKL009W, strain mrt4, active compounds read low 0.76
